The values below come from PubChem BioAssay (NCATS).

For assay [1], the system named is CRL-7250. Briefly: Cytotoxic Profiling of Annotated Libraries Using Quantitative High-Throughput Screening (AID 1296008). For max response: % is set by controls: 0 for no effect and ±100 for the full control effect. Note: potency is the fitted concentration of half-maximal effect. The following applies: Five cell lines viability, CellTiter-Glo ATP luminescence, 48-72 h; max response: active compounds read low. Put shortly:
(§1)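 Cytotoxicity was measured as CellTiter-Glo ATP luminescence, read after 10 min at room temperature. Compound treatment of the cells lasted 48 or 72 hr at 37 degrees Celsius in a qHTS format.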

The subject of the next assay is HaCat. Described as above. The following applies: Five cell lines viability, CellTiter-Glo ATP luminescence, 48-72 h; max response: active compounds read low. The method in brief: as §1
Background: ATP-based viability assays read luminescence as a measure of living cells.

The next assay concerns KB-3-1. The assay is described as above. The following applies: Five cell lines viability, CellTiter-Glo ATP luminescence, 48-72 h; max response: active compounds read low. Put shortly: as §1
The test system of a further assay is NIH3T3. Described as above. As to conditions: Five cell lines viability, CellTiter-Glo ATP luminescence, 48-72 h; max response: active compounds read low. The method in brief:
as §1

A further assay deals with ICS. Briefly: qHTS profiling for inhibitors of Plasmodium falciparum proliferation (AID 504749). Note: potency is the fitted concentration of half-maximal effect. As to conditions: P. falciparum in erythrocytes, SYBR Green DNA, 72 h; series mostly up to 28.7 µM. The method in brief:
(§2)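 Infected RBCs, 0.3% parasitemia/2.5% Hct final; cpd 72 h, 37 C, 5% CO2; lysis buffer with saponin/triton/SYBR Green I, o/n RT dark; FI 485/535; norm. to artemisinin (0.29 uM) and DMSO.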
(In general: Quantitative high-throughput screening tests each substance at several concentrations.)

Another assay concerns JCK. The assay is described as above. As to conditions: P. falciparum in erythrocytes, SYBR Green DNA, 72 h; series mostly up to 28.7 µM. The method in brief: as §2
Another assay concerns N140. The assay is described as above. As to conditions: P. falciparum in erythrocytes, SYBR Green DNA, 72 h; series mostly up to 28.7 µM. The method in brief:
as §2

The next assay has as its system P93_24. The assay is described as above. As to conditions: P. falciparum in erythrocytes, SYBR Green DNA, 72 h; series mostly up to 28.7 µM. The method in brief: as §2
The test system of the next assay is P94_40. The description is as above. As to conditions: P. falciparum in erythrocytes, SYBR Green DNA, 72 h; series mostly up to 28.7 µM. Put shortly: as §2
Another assay concerns PAD. Described as above. The following applies: P. falciparum in erythrocytes, SYBR Green DNA, 72 h; series mostly up to 28.7 µM. The method in brief:
as §2

The next assay deals with PC15. The assay is described as above. The following applies: P. falciparum in erythrocytes, SYBR Green DNA, 72 h; series mostly up to 28.7 µM. The method in brief: as §2
For the next assay, the system named is PC26. The assay is described as above. As to conditions: P. falciparum in erythrocytes, SYBR Green DNA, 72 h; series mostly up to 28.7 µM. The method in brief:
as §2

Another assay has as its system PC49. The assay is described as above. As to conditions: P. falciparum in erythrocytes, SYBR Green DNA, 72 h; series mostly up to 28.7 µM. Put shortly:
as §2

The test system of a further assay is SC27B. The assay is described as above. As to conditions: P. falciparum in erythrocytes, SYBR Green DNA, 72 h; series mostly up to 28.7 µM. The method in brief: as §2
Another assay concerns TAB109. Described as above. The following applies: P. falciparum in erythrocytes, SYBR Green DNA, 72 h; series mostly up to 28.7 µM. Put shortly: as §2
The subject of the next assay is TAB113. Described as above. The following applies: P. falciparum in erythrocytes, SYBR Green DNA, 72 h; series mostly up to 28.7 µM. Put shortly: as §2
Another assay relates to TAB165. The assay is described as above. As to conditions: P. falciparum in erythrocytes, SYBR Green DNA, 72 h; series mostly up to 28.7 µM. The method in brief:
as §2

Another assay deals with W2. The description is as above. As to conditions: P. falciparum in erythrocytes, SYBR Green DNA, 72 h; series mostly up to 28.7 µM. Put shortly: as §2
A further assay relates to HEK293. In words: Cytotoxic Profiling of Annotated Libraries Using Quantitative High-Throughput Screening (AID 1296008). For max response: % is set by controls: 0 for no effect and ±100 for the full control effect. Note: potency is the fitted concentration of half-maximal effect. As to conditions: Five cell lines viability, CellTiter-Glo ATP luminescence, 48-72 h; max response: active compounds read low. The method in brief:
as §1

Assay [2] relates to CRL-7250. Briefly: qHTS assay to identify novel small-molecules to repurpose for Merkel cell carcinoma treatment (AID 1296009). The following applies: MCC and control cell lines, CellTiter-Glo viability, 72 h; series mostly up to 44.8 µM. Put shortly:
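72 hr, 37 degree celsius; NPC 8-pt / MIPE 11-pt dose response; compound pinned in DMSO; CellTiter-Glo, 10 min RT, luminescence; normalized to no-cell and DMSO controls.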

Structures are written as SMILES. Values joined by “and” are separate entries in the source; they are usually repeats but may differ in a detail not shown here. Equal values may be shown once. Inconclusive results are not listed. A number with no mark means an inactive call. Active and inactive are the calls of the source. Calls come from the whole dose curve; as a rule, active = well fitted inhibition curve with a large enough effect; inconclusive = small, poorly fitted or top-dose-only effect; inactive = flat fitted curve, though single readings scatter.
Note: nearly all actives have a fitted effect of over 60% in size.

For `Cc1cccc(C)c1NC(=O)CN1CCCC1=O`, the max response with CRL-7250 [1] is 0.285% and 2.07%; with HaCat, 3.48% and 0.767%; in the assay on KB-3-1, -16.8% and -6.89%; in the assay on NIH3T3, 1.47% and -1.95%.

Take `CC(C)=CCOc1c2occc2cc2ccc(=O)oc12`: the max response in the assay on CRL-7250 [1] was -11.3%; in the assay on KB-3-1, -18.5%; in the assay on NIH3T3 it was -0.907%. Besides, in the assay on HaCat, the result was inactive.

With `Fc1ccc(C(OCCN2CCN(CCCc3ccccc3)CC2)c2ccc(F)cc2)cc1`, the Potency is 3.55 µM (active) in the assay with ICS; 11.2 µM (active) in the assay on JCK; 5.01 µM (active) with N140; 4.47 µM (active) in the assay on P93_24; 7.94 µM (active) in the assay on P94_40; 8.91 µM (active) in the assay on PAD. Further, the Potency in the assay on PC15 is 11.2 µM (active); in the assay with PC26, 12 µM (active); in the assay on PC49 it was 8.91 µM (active); in the assay with SC27B, 8.91 µM (active); in the assay on TAB109, 7.94 µM (active); with TAB113, 8.91 µM (active). For the same compound, the Potency in the assay with TAB165 is 4.47 µM (active); in the assay with W2 it was 4.26 µM (active); in the assay on CRL-7250 [1] it was 13.2 µM (active); in the assay on HEK293 it was 18.7 µM (active) and 21.1 µM (active); with KB-3-1, 23.1 µM (active).

As to `CC(O)(CS(=O)(=O)c1ccc(F)cc1)C(=O)Nc1ccc(C#N)c(C(F)(F)F)c1` (stereo not drawn), the compound was classed as inactive with CRL-7250 [1], in the assay with HaCat, in the assay on NIH3T3 and with CRL-7250 [2]. Besides, the max response with KB-3-1 was 4.8% and -10.6%; in the assay on NIH3T3, 2.23%.

As to `CN1CCN(C(=O)O[C@H]2c3nccnc3C(=O)N2c2ccc(Cl)cn2)CC1`, the Potency entry with ICS, in the assay with JCK, in the assay with N140, in the assay on P93_24, in the assay on P94_40 and in the assay on PAD was “inactive” each time. In addition, the Potency entry in the assay on PC15, in the assay on PC26, in the assay with SC27B, in the assay on TAB109, in the assay with TAB113 and in the assay with TAB165 was “inactive” each time. The Potency entry in the assay with W2 is “inactive”. The outcome in the assay on CRL-7250 [1], with HaCat and with CRL-7250 [2] was inactive. Moreover, the max response in the assay on HaCat was -17.1%; in the assay on KB-3-1, 4.48%; in the assay with NIH3T3 it was -1.04% and -0.741%.

With `C[C@]12CC[C@H]3[C@@H](CCC4=CC(=O)CC[C@@H]43)[C@@H]1CC[C@@H]2OC(=O)CCc1ccccc1`, the figures for the max response in the assay on CRL-7250 [1], in the assay with HaCat and in the assay on NIH3T3 were -4.34%, 1.58% and -2.8%, respectively. Besides, the Potency in the assay with HEK293 was 23.7 µM (active).

On to `CNC(=O)c1ccc(N2C(=S)N(c3ccc(C#N)c(C(F)(F)F)c3)C(=O)C23CCC3)cc1F`, for which the compound was called inactive in the assay on CRL-7250 [1], with HaCat and with CRL-7250 [2]. The max response is 0.285% and 2.98% in the assay with KB-3-1; 3.77% and -4.83% with NIH3T3.

Regarding `Cc1cccc(C)c1NC1=NCCCS1`, the Potency was 12.6 µM (active) with ICS and 4.26 µM (active) in the assay with W2. The Potency result with JCK, with PC15, in the assay on SC27B and with TAB113 was “inactive” in each case. The max response was -7.18% in the assay on CRL-7250 [1]; -6.53% with HEK293; -7.27% in the assay with HaCat; -1.86% in the assay with KB-3-1; 1% with NIH3T3.

In the case of `O=c1oc2ccccc2c(O)c1C(CC(O)c1ccc(-c2ccc(Br)cc2)cc1)c1ccccc1` (stereo not drawn), the max response with CRL-7250 [1] is 0.6%; with HaCat, 4.03%; with KB-3-1, 0.095%; in the assay on NIH3T3 it was 0.0262%.

Regarding `FC(F)(F)c1cccc(C2=CCN(CCc3ccc4ccccc4c3)CC2)c1`, the Potency entry with ICS, in the assay on JCK, in the assay on N140, in the assay on P93_24, with P94_40 and in the assay on PAD was “inactive” each time. The Potency entry in the assay with PC15, in the assay with PC26, in the assay with PC49, with SC27B, in the assay with TAB113 and with TAB165 was “inactive” throughout. Besides, the Potency entry in the assay on W2 was “inactive”. Further, the max response in the assay with CRL-7250 [1] is -12.8%; with KB-3-1 it was -4.6%. Also, the compound was called inactive in the assay on HEK293, with HaCat and with NIH3T3.

As to `NCC(CC(=O)O)c1ccc(Cl)cc1` (stereo not drawn), the Potency result in the assay with ICS, in the assay on JCK, in the assay with N140, in the assay on P93_24, with P94_40 and in the assay on PAD was “inactive” throughout. The Potency result with PC15, in the assay with PC26, in the assay with PC49, in the assay with SC27B, in the assay on TAB109 and with TAB113 was “inactive” in each case. For the same compound, the Potency entry with TAB165 and with W2 was “inactive” each time. Moreover, the max response in the assay with CRL-7250 [1] was 2.02%; with HEK293, -1.23%; with KB-3-1 it was 2.79%; with NIH3T3, 0.0761%. The outcome in the assay on HaCat was inactive.

With `CC1=C2C[C@@H]3[C@@H](CC=C4C[C@@H](O)CC[C@@]43C)[C@@H]2CC[C@]12O[C@H]1C[C@H](C)CN[C@H]1[C@H]2C`, the max response in the assay with CRL-7250 [1] was 4.78%; in the assay on KB-3-1, 6.86%; with NIH3T3, 0.588%. Also, in the assay on HaCat, the compound was called inactive.

Consider `OCCOc1ccccc1`, for which the Potency result in the assay with ICS, with JCK, with N140, with P93_24, with P94_40 and in the assay with PAD was “inactive” each time. Further, the Potency entry in the assay on PC15, in the assay on PC26, in the assay with PC49, in the assay with SC27B, with TAB109 and in the assay on TAB113 was “inactive” throughout. The Potency result in the assay on TAB165 and in the assay on W2 was “inactive” throughout. Further, the max response is 3.79% in the assay with CRL-7250 [1]; 1.79% in the assay with HEK293; 1.69% and -18.4% with KB-3-1; 0.364% with NIH3T3. For the same compound, the compound was classed as inactive with HaCat.

For the compound `CC(C)=CC1C(C(=O)OCc2cccc(Oc3ccccc3)c2)C1(C)C` (stereo not drawn), the Potency entry in the assay on JCK, with N140, in the assay with P93_24, in the assay with P94_40, in the assay with PAD and in the assay with PC15 was “inactive” in each case. Moreover, the Potency result in the assay with PC26, in the assay on PC49, in the assay on SC27B, in the assay with TAB109, in the assay on TAB113 and in the assay on TAB165 was “inactive” each time. For the same compound, the outcome in the assay with CRL-7250 [1], with NIH3T3 and in the assay with CRL-7250 [2] was inactive. The results for the max response in the assay with HaCat and with KB-3-1 were 2.03% and 3.42%, respectively.

With `CC(CCc1ccccc1)NC(C)C(O)c1ccc(O)cc1` (stereo not drawn), the Potency result in the assay on ICS, in the assay on JCK, in the assay on PAD, in the assay with PC49, in the assay with SC27B and in the assay on TAB113 was “inactive” each time. For the same compound, the Potency in the assay with W2 is 4.26 µM (active). Besides, the max response in the assay with CRL-7250 [1] is -12.9%; in the assay on HEK293, -17.5%; with KB-3-1, -11.3%; in the assay on NIH3T3, -21.3%. In addition, the result in the assay with HaCat was inactive.
